# Data from ChEMBL document CHEMBL3988442, “University of Dundee, Small-Polar-MMV Screening Library” (2021).
# Out of some 48,000 compounds screened, about 13,000 (27%) showed an effect of 50% or more. The list shows a part of the results.
# Tested on: Wolbachia pipientis
# Assay: Anti-Wolbachia Cell-Based Screen
# Assay type: functional
# Parameters: scale not given: in the data most compounds retested in dose-response had high values
# Details: 5 µM
row,SMILES,Percent Effect [%]
1,Cc1ccnc(OCC(=O)N2CCC(C(N)=O)CC2)n1,-0.2918
2,CC1(c2[nH]ncc2C(N)=O)CCN(c2ncccn2)CC1,105.4
3,CCc1nnc2n1CCN(C(=O)CN(C)C1CC1)C2,84.19
4,O=C1CC2(CCN(Cc3ccc4cccc(O)c4n3)CC2)CN1,-6.934
5,COc1ncc(NC(=O)Nc2cc(C)ccc2OC)cn1,7.981
6,COCCn1cnnc1C(C)NC(=O)c1[nH]c2c(C)cc(C)cc2c1C (stereo unspecified),-15.82
7,CN(CC1CCOCC1)C(=O)NCCCN1CCCCC1,-10.18
8,Cc1cccc(CN2C(=O)CO[C@@H]3CN(CCO)C[C@H]32)c1.O=C(O)C(F)(F)F,23.75
9,CC(C)CN1CCCC1c1ccc(C(=O)Nc2cn(C)nn2)s1 (stereo unspecified),6.317
10,CC(C)c1ccc(O)c(C(=O)NCc2cc[nH]n2)c1,-15.09
11,Cc1cc(C)nc(Nc2nccnc2C2CCCN(C(CO)CO)C2)n1 (stereo unspecified),89.81
12,Cc1nccn1C1CCCN(C(=O)c2ccc(N(C)C)nc2)C1 (stereo unspecified),-2.779
13,O=C(O)C(F)(F)F.O=C(O)[C@]12CCCN(Cc3ccsc3)C[C@H]1CN(c1ncccn1)C2,0.06928
14,CCCNC(=O)CNC(=O)CCc1ccccc1Br,0.9662
15,CC[C@@]1(O)CCN(C(=O)c2ccc(CN3CCCCCC3)cc2)C[C@H]1O,-35.93
16,CCC(C)NC(=O)c1ccc(CNC(=O)CC(C)(C)C)cc1 (stereo unspecified),3.529
17,CCc1nc(CN(Cc2cccs2)CC2CCCO2)no1 (stereo unspecified),3.529
18,Cc1cccc(-n2cc(CN3CCN(C)[C@@H]4CS(=O)(=O)C[C@@H]43)cn2)c1,-4.421
19,CC(=O)NCCNC(=O)NCCc1c(C)cc(C)cc1C,-0.992
20,CN1CCC(N(Cc2ccccc2)C(=O)c2ccn3ccnc3c2)CC1,0.1453
21,CC(C)SCCNC(=O)c1cccc2ccnn12,5.28
22,CC(C)SCC(=O)NCc1cc2n(n1)CCCN(C1CCCCC1)C2,96.57
23,CCCN1C[C@H]2CC[C@@H]1CN(Cc1ccc(Cn3cccn3)cc1)C2,-13.63
24,Cc1nccc(N2CCC(=O)N(Cc3ccc(F)cc3)C(C(C)C)C2)n1 (stereo unspecified),-4.712
25,COC(=O)c1cccc(S(=O)(=O)Nc2ncc(C)s2)c1,-16.51
26,COc1cc(C(=O)N(Cc2cnn(C)c2)C(C)C)ccc1OC(C)C,121.6

row,SMILES,Percent Effect [%]
1,CCc1ncc(C(=O)N2CCN(C(=O)COc3ccccc3)CC2)cn1,3.835
2,CC(C)C(=O)N1CCC(C2C(=O)Nc3ccccc32)CC1 (stereo unspecified),-15.74
3,O=C(CCNC(=O)c1ccc(Cl)cc1)NCc1nc(C2CC2)no1,-6.02
4,O=C(CN1C=Nc2ccccc2S1(=O)=O)NCCc1cccs1,3.571
5,CN(Cc1nc(-c2cccnc2)no1)C(=O)c1cccn1C,-3.845
6,COc1c(CNCc2nnc3n2CCCCC3)c(C)nn1C.Cl,-7.415
7,Cc1csc(C2(NCc3ccc(OCC(F)F)cc3)CCCC2)n1,-12.46
8,Cc1noc(C2CCN(C(=O)CCNS(C)(=O)=O)CC2)n1,-0.9329
9,N#CC1(C(=O)N2CCC(Nc3cccnn3)CC2)CCCCC1,-1.01
10,N#Cc1cccnc1NCc1cccc(C(=O)NCC2CCCCO2)c1 (stereo unspecified),-17.65
11,Cc1ccc(CN2C[C@@H]3COC[C@H](NS(C)(=O)=O)[C@@H]3C2)o1.O=C(O)C(F)(F)F,6.614
12,CC(C)C(=O)NC1CCN(Cc2cccc3c2OCCO3)CC1,6.757
13,CCN1CCCCC1C(=O)N1CCC(OC2CCCC2)CC1 (stereo unspecified),102.5
14,Cc1cc(CC(C)NC(=O)Cc2cc(F)ccc2C)[nH]n1 (stereo unspecified),-12.96
15,COc1cccc(Nc2nc(C3CCCNC3)c3ccccn23)c1.Cl (stereo unspecified),104.7
16,Cc1nn(C)c(C)c1OCC(=O)NCc1cccc(CO)c1,-2.193
17,CNc1nc(CNC(=O)Nc2ccc(OC(C)C)cc2F)cs1,6.813
18,CCCC(=O)N1CCC(O)(Cn2c(CC)nc3ccccc3c2=O)CC1.Cl,-3.591
19,CCn1cc(Br)c(C(=O)NCc2cccnc2)n1,4.447
20,CCN(Cc1nc(Cc2ccccc2)no1)C1CC1,93.91
21,Cc1cc(CCC(=O)N2CCC(O)CC2)ccc1Br,-5.317
22,Cc1cc(C)c(S(N)(=O)=O)cc1C(=O)NCC1Cc2ccccc2O1 (stereo unspecified),-3.139
23,CS(=O)(=O)N1CC[C@]2(O)CCN(c3cc(C#N)ccn3)C[C@@H]2C1,-2.197
24,CCn1cc(Cn2cc(Cl)c(N)n2)c(C)n1,11.61
25,Cc1cccc(CNCC2COC3(CCCCC3)O2)c1C (stereo unspecified),5.002
26,Cc1c(C(=O)N2CCC(O)(CN(C)C)C2)c2cc(O)ccc2n1C (stereo unspecified),-4.838

row,SMILES,Percent Effect [%]
1,Cc1nc(C)n(CC2CCCN2c2ccnc(-c3ccccc3)n2)n1 (stereo unspecified),6.693
2,CC(N(C)Cc1nc2c(cnn2C)c(=O)[nH]1)C(C)(C)C (stereo unspecified),1.899
3,O=C(NCc1ccccc1CN1CCCCCC1)Nc1nncs1,-11.94
4,Cc1cnc(N2CCC3(C2)C(=O)N(C)CCN3Cc2cccnc2)nc1.O=C(O)C(F)(F)F.O=C(O)C(F)(F)F (stereo unspecified),1.691
5,Cn1cnc(S(=O)(=O)N2CCO[C@H]3[C@@H](OCC4CC4)CC[C@@H]32)c1,-7.379
6,Cc1nn(CCO)c(C)c1CNC1CCCCc2ccccc21 (stereo unspecified),2.659
7,Fc1cccc(-c2nnn3c2COC(CNCc2ccsc2)C3)c1.O=C(O)C(F)(F)F (stereo unspecified),-5.927
8,CC(C)Cc1noc(CNc2cc3c(cc2Cl)OCCCO3)n1,11.73
9,CCN1CCN(C(=O)c2[nH]c3ccccc3c2Cl)[C@H]2CS(=O)(=O)C[C@H]21,2.793
10,CC(C)(C)c1noc(CCC(=O)N(CC2CCOC2)C2CC2)n1 (stereo unspecified),7.667
11,CC(=O)Nc1nc2c(s1)C1(CCCC1)Nc1ccccc1S2,63.28
12,NC(=O)CN1CC(O)c2ccccc2S1(=O)=O (stereo unspecified),96.32
13,COCCOCC(=O)Nc1cccc(CN(C)C(C)=O)c1,3.065
14,Cc1csc(CNC(=O)NCC(O)c2cccc(Cl)c2)n1 (stereo unspecified),-23.66
15,Cc1nc(C2CCN(CC(=O)NC3CC3)CC2)cc(N2CCOCC2)n1,-4.261
16,COc1cccc2cc(CNCc3ccnc(N4CCCCC4)c3)oc12,98.43
17,O=C1CN(S(=O)(=O)c2ccc(F)cc2)CC(O)CN1CC1CC1 (stereo unspecified),106.3
18,CC(C)CN1CC(C(=O)NCCOc2ccc3c(c2)OCO3)CC1=O (stereo unspecified),103.1
19,Cc1ccc(CNC[C@H]2Cn3cc(-c4ccccc4)nc3CO2)cc1,-14.25
20,NCCO[C@H]1C[C@@H](O)C12CCN(Cc1c(F)cccc1F)CC2,-12.61
21,O=C(COC[C@@H]1CC[C@H]2[C@H](CCN2Cc2ccco2)O1)N1CCCC1,94.38
22,Cc1nccc(CNS(=O)(=O)N(C)Cc2ccc(Cl)cc2)n1,-3.155
23,O=C(CCc1cccs1)N1CCCC1c1noc(C2CC2)n1 (stereo unspecified),100.7
24,Cc1c(C2=NS(=O)(=O)N(C)C(C(=O)Nc3ccc(Br)cc3)=C2)cnn1C,158.8
25,Cc1ccc(C2(O)CCN(Cc3nnc(-c4cccnc4)o3)CC2)nc1,-8.871
26,O=C(O)C(F)(F)F.O=c1ccc2c(n1CC1CCOCC1)CCN(Cc1ccoc1)CC2,125.5

row,SMILES,Percent Effect [%]
1,Cc1ccc(=O)n(CC(=O)N(C)Cc2csc(-c3cccs3)n2)n1,-12.57
2,COc1cccc(-c2n[nH]cc2-c2nc(CN3CCCC3)no2)c1,-0.8918
3,CSCc1noc(CN(C)C(C)c2nc(C)sc2C)n1 (stereo unspecified),-2.011
4,CN1CCCC1c1ccnc(-c2ccccc2)n1 (stereo unspecified),129.7
5,Cc1nnc(NC(=O)N2CCCN(C3CCCC3)CC2)s1,-2.14
6,Cc1n[nH]c(C)c1CC(=O)N1CC[C@@](C)(O)[C@@H](Cc2ccccc2)C1,-1.869
7,CC(C)CC(CCO)CNC(=O)N1CCC1(C)C (stereo unspecified),-13.05
8,Cn1ccc(C(=O)N2CCCN(CCCc3ccccc3)CC2)cc1=O,5.22
9,CCCC1(CO)CCCN(C(=O)CNC(C)=O)C1 (stereo unspecified),72.22
10,Cc1ccc(F)cc1S(=O)(=O)Nc1ccc2c(C(=O)O)c[nH]c2c1,88.84
11,CN(C)C(=O)c1n[nH]c2c1CCN(Cc1nccs1)C2,9.734
12,COC(=O)c1cccc(S(=O)(=O)Nc2ccc(Cl)c(C(N)=O)c2)c1,-9.655
13,CCc1ccc(C(=O)N2CCN(CCS(C)(=O)=O)CC2)o1,-5.31
14,Cc1oncc1C(=O)N1CC[C@H]2[C@H](CO[C@@H]2CNS(C)(=O)=O)C1,-5.011
15,N#CCCN(Cc1cccnc1)C(=O)c1ccc(-n2cnnn2)cc1,12.89
16,COCc1cc(C[C@@H]2CC[C@H](O)[C@@H](CN(CC(C)C)CC(C)C)O2)no1,-3.447
17,CCNC(=O)N1CCN(c2nc3ccccc3n2C)CC1,113.5
18,CN(Cc1ccco1)C1CCC12CCN(C(=O)C1CCOCC1)CC2.O=C(O)C(F)(F)F (stereo unspecified),-16.55
19,CC(COCC(F)(F)F)NC(=O)c1ccc(-c2ccco2)[nH]c1=O (stereo unspecified),-22
20,Fc1cccc(CN2CCN(Cc3cscn3)CC2)c1,-6.647
21,O=C(CN1CC(c2nc(Cc3ccccc3)no2)C1)NCC1CCCO1.O=C(O)C(=O)O (stereo unspecified),1.544
22,CSCc1noc(C2CCC(=O)N(CCc3ccccc3)C2)n1 (stereo unspecified),-4.988
23,COCCS(=O)(=O)NCc1ccc(N(C)C)c(C)c1,78.12
